# In ChEMBL document CHEMBL4513216, “Probing the Open Global Health Chemical Diversity Library for Multistage-Active Starting Points for Next-Generation Antimalarials” (ACS Infect Dis, 2020):
# Hit rate of the full screen: of about 69,000 compounds, about 8,600 (12%) showed an effect of 50% or more. The sample holds strong results, similar compounds and a random draw of the others, so the mix is not that of the screen.
# System: Plasmodium berghei
# Test: Screen against P. berghei liver stage (PbLuc), transformed with Luciferase, at 10uM
# Type: functional, HepG2
# Settings: tested at 10 uM
row,SMILES,INHIBITION [%]
1,CCC(C)NC(=O)Nc1cccc(OCC#N)c1 (stereo not given),5.29
2,CCn1cc(NS(=O)(=O)c2ccc(Br)s2)c(C(N)=O)n1,61.6
3,CN(Cc1cnn(C)c1)C(=O)c1cc(C(F)(F)F)n(C)n1,36.6
4,CCCN(Cc1ccc(C#N)cc1)Cc1nnsc1Cl,52
5,CNCC(=O)N1CCCC1c1cncc(Oc2ccc(F)cc2)n1 (stereo not given),38.2
6,COc1cccc(CNC(=O)C(C)N2CC(n3nc(C)cc3C)C2)c1 (stereo not given),39.8
7,CNc1cc(C2CN(C(=O)c3ccccc3)CCO2)nc(C)n1 (stereo not given),23.9
8,N#Cc1ccsc1NC(=O)CN1CCn2c(nnc2C2CC2)C1,23.4
9,CNC(=O)CCc1cccc(C2CCCN(c3cc(C)ncn3)C2)n1 (stereo not given),44.8
10,O=C(NCc1nccn1CCc1ccccc1)NCC1(O)CCC1,-4.15
11,COCC(=O)N1CCC2(COCc3cnc(-c4ccccc4)nc32)C1 (stereo not given),-22.4
12,O=C(NCCCn1cccn1)C1(c2ccccc2)CCOCC1,16.8
13,Nc1ncc(-c2ccc(C(F)(F)F)cc2)c(C2CCCNC2)n1 (stereo not given),70.1
14,N#Cc1ncn(CC(=O)Cc2c(F)cccc2Cl)n1,26.8
15,Cc1nn(C)c2nc(N(C)CC3CCN(CC(C)C)C3)sc12 (stereo not given),74.3
16,CC[C@H](C)Nc1nccc(-c2cnc3sc(C)cn3c2=O)n1,39.7
17,CCCc1nc(C)c(CNc2nc(C)nc3onc(C)c23)s1,81.4
18,COCC(=O)NCC1CCC(c2nnc(-c3cccnc3)o2)CC1 (stereo not given),-8.58
19,Cc1nccnc1N1Cc2cnn(Cc3ccc(F)cc3)c2C1,39.1
20,Cn1ccnc1S(=O)(=O)C(C(=O)N1CCCCC1)c1ccccc1 (stereo not given),28.1
21,CC(C)(C)n1cc(C(=O)N2CCN(Cc3ccncc3)CC2)cn1,24.15
22,CN1CCCN(c2ncnc(N3CCOCC3)c2N)CC1,32.2
23,CCc1nnsc1C(=O)N1CCCN(Cc2ccc(C)cc2)CC1,29.4
24,O=c1c2cc3c(cc2nnn1Cc1ccccc1Cl)OCCO3,57.3
25,Cc1ccnc(OC[C@]23COC[C@H]2CN(C(=O)c2ccnn2C)C3)n1,43.1
26,CCCc1nnc(NC(=O)N2CCCC(NC(C)=O)C2)s1 (stereo not given),17
27,O=C(O)c1ccn(COc2c(Cl)cccc2Cl)n1,0.207
28,CN1CC2(CCN(Cc3cccnc3)CC2)c2cc(F)ccc21,-29.8
29,Cc1cc(NCC2(O)CCOCC2)c2ccccc2n1,26
30,O=C(c1ccccc1)N1C[C@H]2CC[C@@H](C1)N(C(=O)CN1CCOCC1)C2,0.897
